# Laboratory results published in PubChem BioAssay AID588475 (Sanford-Burnham Center for Chemical Genomics, 2011).
# Among all 350,000 compounds or so, about 2,100 (0.6%) were called active.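 Rule for the calls: active = inhibition of the ligand-induced calcium signal above about 50% at the single tested concentration (limit read from the data); inactive = the rest.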 For the sample, actives were picked, then their nearest neighbours and some compounds at random.
# Experiment: blockers of CRF-evoked CRF-R2/CRF-BP calcium response – cell-based, HEK293, calcium dye fluorescence, uHTS, primary screen (AID 588475)
# Conditions: CRF-induced calcium fluorescence, at 11.8 µM, active compounds read high
row,SMILES,inhibition
1,Cc1ccccc1N1CCN(C2CCCN(C(=O)c3ocnc3C)C2)CC1 (stereo unspecified),1% (inactive)
2,CCCn1nc(Oc2nc(NC(C)C)nc(N(C)C)n2)ccc1=O,2.18% (inactive)
3,COc1ccc(/C=C2\SC(=S)N(CCC(=O)N3CCOCC3)C2=O)cc1OC,-7.34% (inactive)
4,COc1cccc(NC(=O)c2cc(S(=O)(=O)N3CCc4ccccc43)cn2C)c1,82.7% (active)
5,COc1ccc(CCNC2=C(Cl)C(=O)N(Cc3ccccc3)C2=O)cc1OC,54% (active)
6,Cc1cc(OC(=O)c2ccc(Cl)cc2)cc(=O)n1C,11.4% (inactive)
7,COc1ccccc1N(C)C(=O)c1cc(S(=O)(=O)N2CCc3ccccc32)cn1C,-4.87% (inactive)
8,CCOC(=O)c1cc2occc2n1CC(=O)NC1CCC(C)CC1 (stereo unspecified),4.37% (inactive)
9,O=C(Nc1ccc(S(=O)(=O)N2CCOCC2)cc1)c1ccc2ncsc2c1,1.25% (inactive)
10,CCOc1ccc(NC(=S)NC(=O)/C=C/c2ccc(OC)cc2)c([N+](=O)[O-])c1,-8% (inactive)
11,O=C(CC1N=C2c3ccccc3N=C(SCc3ccccc3Cl)N2C1=O)NCc1ccco1 (stereo unspecified),89.4% (active)
12,COc1ccc([N+](=O)[O-])cc1N(CC(O)CN(CC(C)C)CC(C)C)S(=O)(=O)c1ccc(C)cc1 (stereo unspecified),-23.4% (inactive)
13,CCc1nnc(NC(=O)CSc2nc(SC)ns2)s1,-5.79% (inactive)
14,CCN(CC(=O)Nc1cc(Cl)ccc1C)C(=O)CN1C(=O)NC2(CCCC2)C1=O,-3.2% (inactive)
15,O=C(N[C@H]1C/C=C\C(c2cccc(F)c2)N(Cc2ccccc2)C(=O)C1)OCC1c2ccccc2-c2ccccc21 (stereo partly specified),98.1% (active)
16,CC(=O)Nc1ccc(NC(=O)[C@@H](NC(=O)c2cccc(C)c2)C(C)C)cc1,4.4% (inactive)
17,Cc1ccccc1N1CCN(Cc2nc(Cc3ccccc3F)no2)CC1,10.3% (inactive)
18,CCn1cc(/C=C(\NC(=O)c2cc(OC)c(OC)c(OC)c2)C(=O)N2CCN(C)CC2)c2ccccc21,-8.31% (inactive)
19,CCOC(=O)CN1CCC(c2ccccc2)CC1,-2.05% (inactive)
20,CC(C)(C)c1ccc(/C=C2\SC(=O)N=C2N)cc1,9.93% (inactive)
21,COc1cccc(NC(=O)Nc2ccc(F)cc2)c1,-2.92% (inactive)
22,O=C(CNCc1ccc(F)cc1)Nc1ccccc1-c1ccccc1,-15% (inactive)
23,Cc1ccnc(N2CCCC(C(=O)NC3CC3)C2)n1 (stereo unspecified),50.4% (active)

row,SMILES,inhibition
1,CCc1ccc(S(=O)(=O)NCC(O)COc2ccc(OC)cc2)cc1 (stereo unspecified),-4.68% (inactive)
2,CCOc1cc(/C=C(/C#N)c2ccc(Cl)cc2)cc(Cl)c1OCC(=O)O,57.4% (active)
3,Cc1cccc(NC(=O)c2nc(S(=O)(=O)Cc3ccccc3)ncc2Cl)c1,45.5% (inactive)
4,COC(=O)c1nc2n(n1)C(c1ccc([N+](=O)[O-])cc1)C(C(=O)Nc1ccc(Cl)cc1)=C(C)N2 (stereo unspecified),56.3% (active)
5,COc1ccc2[nH]c(=O)c(CN(Cc3cccnc3)S(=O)(=O)c3ccccc3F)cc2c1,-7.64% (inactive)
6,CCOc1cccc(=O)c2c(C)n(CC3CCCO3)c(C)c12 (stereo unspecified),-12.3% (inactive)
7,O=C(COC(=O)c1ccc(O)cc1O)NC(=O)c1ccccc1,-7.02% (inactive)
8,Cc1cc(C(=O)OCC(=O)Nc2nccs2)c2ccccc2n1,8.78% (inactive)
9,Cc1cccc(OCCC(=O)Nc2cc(S(=O)(=O)N3CCCCC3)ccc2N2CCOCC2)c1,-1.67% (inactive)
10,COc1ccc(NC2CC(=O)N(C)C2=O)cc1 (stereo unspecified),20.5% (inactive)
11,O=C(CSCC(=O)Nc1cccc([N+](=O)[O-])c1)Nc1ccccc1,54% (active)
12,O=C(O)c1ccc(/C=N/NC(=S)NCc2ccccc2)cc1,3.62% (inactive)
13,COc1ccc(CCNC(=O)COC(=O)c2ncc(Cl)c(Cl)c2Cl)cc1OC,-0.24% (inactive)
14,CN(C)CCCO/N=C(\c1ccccc1)c1ccncc1,1.7% (inactive)
15,COC(=O)c1ccc(OC(=O)c2nn(C)cc2Cl)c(OC)c1,90.2% (active)
16,Cn1c(SCC(=O)N2CCCCC2)nc2c(c1=O)SCC2,-10.6% (inactive)
17,CCCCCCNC(=O)O[C@]12C[C@@H](C(=O)OC)[C@@H](C(=O)OC)C[C@@]1(O)CN(S(=O)(=O)c1ccc(C)cc1)C2,-0.13% (inactive)
18,COc1ccc(CCN2C(=O)C(C)=C(C)C2=O)cc1OC,-6.13% (inactive)
19,[O-][N+]12CCCCC1CCCC2CO (stereo unspecified),8.6% (inactive)
20,Cc1ccc(S(=O)(=O)N(CC(O)CN2CCCCC2)c2cccc([N+](=O)[O-])c2)cc1 (stereo unspecified),-12.3% (inactive)
21,Cc1cc(=O)n2nc(N3CCC(C(=O)Nc4c(F)c(F)c(F)c(F)c4F)CC3)sc2n1,88.8% (active)
22,C=C(C)CNC(=S)N/N=C/c1ccccc1OCC(=O)O,-10.5% (inactive)
23,Cc1ccc(C)c(NC(=O)C(OC(=O)c2ccc(C)s2)c2ccccc2)c1 (stereo unspecified),-6.3% (inactive)
